Assay results from PMC7819943, “Rice protein-binding microarrays: a tool to detect cis-acting elements near promoter regions in rice”.
Over roughly 68,000 sequences, “fluorescence intensity (a.u.)” has its median near 9,100; the highest 2% begin near 16,000. Only a selection was taken, and the highest values are over-represented in it overall.

Each sequence was assayed against OsWRKY34 (Oryza sativa, UniProt Q0JBA9 1-250) (assay: protein-binding microarray (RPBM); PBS, 2% BSA, 51.3 ng/ul salmon testes DNA, 50 uM zinc acetate, 200 nM TF, 25 C, 1 h; high values mean tight binding). Conditions: protein: recombinant; tags: N-terminal polyhistidine and DsRed monomer fusion (pET32a); label: CyDye5-dUTP incorporated in the synthesized complementary strand; 3' TTTTT single-stranded linker to array surface; dsDNA, one strand shown.
Sequence of OsWRKY34 (Q0JBA9 entry or part of it): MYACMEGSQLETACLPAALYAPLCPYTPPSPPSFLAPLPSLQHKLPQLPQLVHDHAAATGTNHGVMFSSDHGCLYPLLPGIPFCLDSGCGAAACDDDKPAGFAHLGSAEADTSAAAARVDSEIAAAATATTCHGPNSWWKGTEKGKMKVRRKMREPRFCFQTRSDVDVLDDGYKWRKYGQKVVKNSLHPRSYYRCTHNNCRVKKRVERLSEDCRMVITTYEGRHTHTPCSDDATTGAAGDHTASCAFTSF
Procedure, shortened: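 In PBS with 2% BSA, salmon testes DNA and 50 µM zinc acetate, 200 nM protein was incubated on a custom Agilent array at 25 °C for 1 h and then washed off. The array had been made double-stranded by primer extension with Cy5-dUTP and blocked with 2% BSA. The proteins were transcription factors fused N-terminally to polyhistidine and DsRed, expressed in E. coli BL21-CodonPlus and purified on Ni–NTA. The binding signal is per-feature fluorescence intensity (arbitrary units) from an Axon 4000B scanner.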
“CAGCCCACCGCCGCATCCTCGCAACCACTGTCTCGCTCTCCGGAGTCACCTAGTGCAG” was tested, and the binding signal was 17000 fluorescence intensity (a.u.). “TTGTCTCACCACTGCTTCGCATCCTCCGCCGCCGCCTCACCGGAGTCACCTAGTGCAG” was tested, and the binding signal was 11000 fluorescence intensity (a.u.). In the case of “ATTTTTTTGGGCGCGGGTTGGAGCCGGTTTGACTAAAAGGCGGAGTCACCTAGTGCAG”, the binding signal is reported as 8310 fluorescence intensity (a.u.). “GATTGACTTGCCAAACATTTTACATGCGTTTATTGTACCACGGAGTCACCTAGTGCAG” was tested, and the binding signal was 9920 fluorescence intensity (a.u.). In the case of “CTCCTGGCAACCCCATGCACTGCTTTTGCTGCCCTTAAGTCGGAGTCACCTAGTGCAG”, the binding signal is reported as 8620 fluorescence intensity (a.u.). With “AAATATACAACTCTTGGACGCCCTTACATCTCTCCATTGTCGGAGTCACCTAGTGCAG” the binding signal was 8230 fluorescence intensity (a.u.). For “AGCCACCTTGTCGTTTTCCGCTCCTCACCTGCTCAACTTCCGGAGTCACCTAGTGCAG”, the binding signal was 9800 fluorescence intensity (a.u.). With “GTGCGCGTTCTTGGTGTTATGGAGGCGGGTCTCGGCGGGGCGGAGTCACCTAGTGCAG” the binding signal was 17600 fluorescence intensity (a.u.). With “CTTGGAGGTGGTTCAGGTGGAGGCGGCGGTCTCGGAGGTGCGGAGTCACCTAGTGCAG” the binding signal was 9240 fluorescence intensity (a.u.). With “CGGCGGGTTAGGGTTTGGGGTTGGGGTAAGGATAGGAGGGCGGAGTCACCTAGTGCAG” the binding signal was 14200 fluorescence intensity (a.u.). “ACACACCGCGGGTTGGAGGAGGAGGAGGAGGAGGTAGGGGCGGAGTCACCTAGTGCAG” was tested, and the binding signal was 10500 fluorescence intensity (a.u.). “GTTTGATTTGGTGAGGCGGGCGGTGTGCGCGTGGTGGTCTCGGAGTCACCTAGTGCAG” was tested, and the binding signal was 8680 fluorescence intensity (a.u.). For “GGTTTGGTTGGGGTTTAGGTCTCGGGGCGGCGCGGAGGCGCGGAGTCACCTAGTGCAG”, the binding signal was 17700 fluorescence intensity (a.u.). “TACGGGTTAGGGTTTGGGGTTGGGGTCAAGGTAGGAGGGGCGGAGTCACCTAGTGCAG” was tested, and the binding signal was 22500 fluorescence intensity (a.u.). In the case of “AGAGGTTTGGGGTTGGTTCATCTCGCGGGCTTGGGCGGCGCGGAGTCACCTAGTGCAG”, the binding signal is reported as 14400 fluorescence intensity (a.u.). With “GGTTTGGAGGCGGAGGTGGCGCTGGAGGAGGCGGCGGTCTCGGAGTCACCTAGTGCAG” the binding signal was 9970 fluorescence intensity (a.u.). “GCCTCGACATGCGCGTCCGATTTATCCCCTTTTTTTTTTTCGGAGTCACCTAGTGCAG” was tested, and the binding signal was 8470 fluorescence intensity (a.u.). For “CATGCCAGGTGTTGGGCCTCATCGTCGGCCGCTTAGTATCCGGAGTCACCTAGTGCAG”, the binding signal was 8380 fluorescence intensity (a.u.). With “TTTTGTCCTTCAACCTGTTGAAGTTGTTTTCAGTTGTTCACGGAGTCACCTAGTGCAG” the binding signal was 11600 fluorescence intensity (a.u.). In the case of “GTCACCAGTGTCCGCCAATAATTTGCACATCTTCTCATATCGGAGTCACCTAGTGCAG”, the binding signal is reported as 10300 fluorescence intensity (a.u.). For “TGCTTAGTTGCCCTACAACCTTTTTACAGGCTATATTTATCGGAGTCACCTAGTGCAG”, the binding signal was 8110 fluorescence intensity (a.u.). For “TAGCTTAATATTTTTTTTCTCGCTAGCTTTATTTAAAATGCGGAGTCACCTAGTGCAG”, the binding signal was 8170 fluorescence intensity (a.u.). With “TATTCACGGCTGCACTTATTTTGGGACGGAGGTAGTATTTCGGAGTCACCTAGTGCAG” the binding signal was 8070 fluorescence intensity (a.u.). In the case of “CCCTCCTTCCCTTTTAGTGGGTCTGTTTTCTTGGAGCGCGCGGAGTCACCTAGTGCAG”, the binding signal is reported as 8600 fluorescence intensity (a.u.). “CGCAGAATCACAGTTTTTCTTCATCTCCGGCAAGGGTAATCGGAGTCACCTAGTGCAG” was tested, and the binding signal was 8960 fluorescence intensity (a.u.). For “ACGCACCAACCGTCCCTCTTTCGCTCACACTCTTCCTTCCCGGAGTCACCTAGTGCAG”, the binding signal was 9700 fluorescence intensity (a.u.). With “TATTTTTTGCATTTTGCTCCCTGATTTGAACTGTATTTCTCGGAGTCACCTAGTGCAG” the binding signal was 8660 fluorescence intensity (a.u.). With “CTTTTCCTGCTTGGTTCGTTACTCCTGTTTAATTATTATTCGGAGTCACCTAGTGCAG” the binding signal was 14600 fluorescence intensity (a.u.). For “CGGGGTTTCACTTGGTTTTAATTGTTCCTGTGCTGCGTCGCGGAGTCACCTAGTGCAG”, the binding signal was 18700 fluorescence intensity (a.u.). With “TACATACTCCTACTCCGTAGTTTGCTGCTTTGTTGGATTCCGGAGTCACCTAGTGCAG” the binding signal was 12900 fluorescence intensity (a.u.). “GTCCCATCACCTTATTTCTCATTTTGATTTACTTTTATCTCGGAGTCACCTAGTGCAG” was tested, and the binding signal was 9330 fluorescence intensity (a.u.). For “CAATTGGTTGGGTTTCTTGTGCCTACCTGTGTTTAAGTTCCGGAGTCACCTAGTGCAG”, the binding signal was 9160 fluorescence intensity (a.u.). For “ATACCACCTTATATACTTTGCCAAAACCACCTTTTCCAAGCGGAGTCACCTAGTGCAG”, the binding signal was 9040 fluorescence intensity (a.u.). For “AGTACTACTACTACTACATACAGCTGCCTTTGCTTAGCTCCGGAGTCACCTAGTGCAG”, the binding signal was 9580 fluorescence intensity (a.u.). In the case of “TATAGATAGATACTACCAGGGTTTCCAAACTGTTTTTTTGCGGAGTCACCTAGTGCAG”, the binding signal is reported as 23300 fluorescence intensity (a.u.). With “GCCTACTCCTACTTGTACATACTTGCTTTTTTTTTTTTTCCGGAGTCACCTAGTGCAG” the binding signal was 17500 fluorescence intensity (a.u.). In the case of “TTTCTTTTTTTTGCCTACCTTTACTTTACACCAAAAACTGCGGAGTCACCTAGTGCAG”, the binding signal is reported as 8630 fluorescence intensity (a.u.). For “TTGCTCGTATTTTCTCCCCAAAGTCATCAACTTTGATGCTCGGAGTCACCTAGTGCAG”, the binding signal was 19000 fluorescence intensity (a.u.). For “CGAGGTGTGTCTCTCTCCCGTTCACCCGTCCGTATCCTTCCGGAGTCACCTAGTGCAG”, the binding signal was 11100 fluorescence intensity (a.u.). “CGATTATTTCACTAGAGGCAACCATACTGCTACCAAATCCCGGAGTCACCTAGTGCAG” was tested, and the binding signal was 10200 fluorescence intensity (a.u.). In the case of “TACCTGTTTGTTTTTAAGTTCAGATATTATATTACGTAACCGGAGTCACCTAGTGCAG”, the binding signal is reported as 8930 fluorescence intensity (a.u.). “ACCCCATTTTTTTTGAAAATTCTCGAATTTTATTTTTTTTCGGAGTCACCTAGTGCAG” was tested, and the binding signal was 8750 fluorescence intensity (a.u.).
